Results filed as inconclusive are left out. A number with no mark means an inactive call. The source made the active and inactive calls. Calls follow the shape of the dose curve; as a rule, active = well fitted curve in the direction sought with a large enough effect; inconclusive = small, poorly fitted or top-dose-only effect, or another doubt; inactive = no such curve, though single readings can be large; an effect the other way counts as inactive or inconclusive.
These compounds were tested on MKL-2 (assay: qHTS assay to identify novel small-molecules to repurpose for Merkel cell carcinoma treatment (AID 1296009; also: nearly all actives have a fitted effect of over 60% in size)). Conditions: MCC and control cell lines, CellTiter-Glo viability, 72 h; series mostly up to 46 µM; activity change, negative = cytotoxicity: at the top concentration.
Procedure, shortened: (§1)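 Cell viability measured by CellTiter-Glo following 72 hr compound treatment at 37 degree celsius, with NPC and MIPE libraries tested in 8- and 11-point concentration series.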
% is scaled to controls: 0 for no effect and ±100 for the full control effect; potency is read from the fitted curve at half-maximal effect.

Compound | Potency
CC(=O)c1ccc2c(c1)N(CCCN1CCC(CCO)CC1)c1ccccc1S2 | 21.1 µM (active)
CN(C(=O)CN(CCO)CC(=O)N(C)C(C)(C)Cc1ccccc1)C(C)(C)Cc1ccccc1 | 16.8 µM (active)
CC(C)=CCC1C(=O)N(c2ccccc2)N(c2ccccc2)C1=O | 13.3 µM (active)

The compounds below were run on UISO in the same assay as above. Conditions: MCC and control cell lines, CellTiter-Glo viability, 72 h; series mostly up to 46 µM; activity change, negative = cytotoxicity: at the top concentration.
Procedure, shortened: as §1

Compound | activity change, negative = cytotoxicity [%] | Potency
Cc1c(C)n(Cc2ccccc2)c2ccc(C(=O)OCCN(C)C)cc12 | -1.13 | –
CCN(CC)CCOC(=O)C(c1ccccc1)C1CCCCC1 (stereo not given) | -23.6 | –
CC(O)(P(=O)(O)O)P(=O)(O)O | 9.17 | –
CCCOC(C(=O)OC1CCN(C)CC1)(c1ccccc1)c1ccccc1 | 2.4 | –
Oc1ccc(Cl)cc1Sc1cc(Cl)ccc1O | – | 18.8 µM (active)
C[C@H]1C[C@H]2[C@@H]3CCC4=CC(=O)C=C[C@]4(C)[C@@]3(Cl)[C@@H](O)C[C@]2(C)[C@@]1(O)C(=O)CO | 7.59 | –
O=C(COc1ccc(Cl)cc1)N1CCN(Cc2ccc3c(c2)OCO3)CC1 | -16.5 | –
Cc1cccc(C)c1NC(=O)CN1CCN(CCCC(c2ccc(F)cc2)c2ccc(F)cc2)CC1 | -0.195 | –
COc1cc2c(cc1OC)C(C(C(=O)N(CCc1ccc(OC)c(OC)c1OC)CCc1ccc(OC)c(OC)c1OC)c1ccccc1)=NCC2 (stereo not given) | -28.7 | –
COCc1c(C(C)C)nc(C(C)C)c(/C=C/[C@@H](O)C[C@@H](O)CC(=O)O)c1-c1ccc(F)cc1 | – | 0.473 µM (active)
COc1cccc2c1C(=O)c1c(O)c3c(c(O)c1C2=O)C[C@@](O)(C(=O)CO)C[C@@H]3O[C@H]1C[C@H](N)[C@H](O)[C@H](C)O1 | – | 0.75 µM (active)
c1ccc(CNCCNCc2ccccc2)cc1 | -7.87 | –
C=C1C[C@H]2[C@@H]3C=C(C)C4=CC(=O)CC[C@]4(C)[C@H]3CC[C@]2(C)[C@@]1(OC(C)=O)C(C)=O | -1.77 | –
CCN(CCCc1ccccc1)CCCc1ccccc1 | -5.82 | –
COc1cccc(CCc2ccccc2OCC(CN(C)C)OC(=O)CCC(=O)O)c1 (stereo not given) | -12.9 | –
CN1CCN(CCCN2c3ccccc3Sc3ccc(S(=O)(=O)N(C)C)cc32)CC1 | -9.2 | –

The compounds below were run on WaGa in the same assay as above. Conditions: MCC and control cell lines, CellTiter-Glo viability, 72 h; series mostly up to 46 µM; activity change, negative = cytotoxicity: at the top concentration.
Procedure, shortened: as §1

Compound | activity change, negative = cytotoxicity [%] | Potency
Cc1c(C)n(Cc2ccccc2)c2ccc(C(=O)OCCN(C)C)cc12 | -19.9 | –
COc1ccc(CCN2CCC(Nc3nc4ccccc4n3Cc3ccc(F)cc3)CC2)cc1 | – | 21.1 µM (active)
CCN(CC)CCOC(=O)C(c1ccccc1)C1CCCCC1 (stereo not given) | -23.7 | –
CC(O)(P(=O)(O)O)P(=O)(O)O | 9.84 | –
CCCCOc1ccc(C(=O)CCN2CCCCC2)cc1 | – | 23.7 µM (active)
Oc1ccc(Cl)cc1Sc1cc(Cl)ccc1O | – | 21.1 µM (active)
C[C@H]1C[C@H]2[C@@H]3CCC4=CC(=O)C=C[C@]4(C)[C@@]3(Cl)[C@@H](O)C[C@]2(C)[C@@]1(O)C(=O)CO | 4.35 | –
Cc1cccc(C)c1NC(=O)CN1CCN(CCCC(c2ccc(F)cc2)c2ccc(F)cc2)CC1 | 13.1 | –
CCN(CC)CCOc1ccc(C(O)(Cc2ccc(Cl)cc2)c2ccc(C)cc2)cc1 (stereo not given) | – | 18.8 µM (active)
COCc1c(C(C)C)nc(C(C)C)c(/C=C/[C@@H](O)C[C@@H](O)CC(=O)O)c1-c1ccc(F)cc1 | – | 1.06 µM (active)
c1ccc(CNCCNCc2ccccc2)cc1 | 3.76 | –
CCN(CCCc1ccccc1)CCCc1ccccc1 | -1.36 | –
O=C(CCN1CCC(c2ccccc2)C1)c1ccc2c(c1)OCCO2 (stereo not given) | – | 2.99 µM (active)
CC(=O)N/N=C/c1ccc([N+](=O)[O-])o1 | – | 23.7 µM (active)

Each compound was assayed on C33A (assay: Primary qHTS to identify gynecologic anti-cancer compounds using libraries of approved drugs and bioactive compounds (AID 1345084; also: nearly all actives have a fitted effect of over 55% in size)). Conditions: Gynecologic cancer cell panel viability, ATPlite luminescence, 48 h; series mostly up to 57.5 µM; activity change, negative = cytotoxicity: at the top concentration.
Procedure, shortened: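 48 h compound exposure at 37 C, 5% CO2; five-point qHTS. ATPlite luminescence readout of cell ATP.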

Compound | activity change, negative = cytotoxicity [%] | Potency
Cc1c(C)n(Cc2ccccc2)c2ccc(C(=O)OCCN(C)C)cc12 | -17.3 | –
O=C1OCCN1/N=C/c1ccc([N+](=O)[O-])o1 | -7.81 | –
CCN(CC)CCOC(=O)C(c1ccccc1)C1CCCCC1 (stereo not given) | -7.26 | –
O=C(CCCN1CCC(O)(c2ccc(Br)cc2)CC1)c1ccc(F)cc1 | 5.11 | –
CC(O)(P(=O)(O)O)P(=O)(O)O | 0.984 | –
CCCCOc1ccc(C(=O)CCN2CCCCC2)cc1 | -14 | –
Clc1ccc2c(c1)CCc1cccnc1C2=C1CCNCC1 | -18.3 | –
CCCOC(C(=O)OC1CCN(C)CC1)(c1ccccc1)c1ccccc1 | 0.83 | –
COC1=CC(=O)C[C@@H](C)[C@]12Oc1c(Cl)c(OC)cc(OC)c1C2=O | -0.631 | –
Oc1c(I)cc(I)c2cccnc12 | -0.503 | –
C[C@H]1C[C@H]2[C@@H]3CCC4=CC(=O)C=C[C@]4(C)[C@@]3(Cl)[C@@H](O)C[C@]2(C)[C@@]1(O)C(=O)CO | -13.4 | –
O=C(COc1ccc(Cl)cc1)N1CCN(Cc2ccc3c(c2)OCO3)CC1 | -0.494 | –
CC1=C(C(=O)OC(C)C)C(c2cccc([N+](=O)[O-])c2)C(C(=O)OC2CN(C(c3ccccc3)c3ccccc3)C2)=C(N)N1 (stereo not given) | 4.82 | –
COc1cc2c(cc1OC)C(C(C(=O)N(CCc1ccc(OC)c(OC)c1OC)CCc1ccc(OC)c(OC)c1OC)c1ccccc1)=NCC2 (stereo not given) | -0.0523 | –
COc1cccc2c1C(=O)c1c(O)c3c(c(O)c1C2=O)C[C@@](O)(C(=O)CO)C[C@@H]3O[C@H]1C[C@H](N)[C@H](O)[C@H](C)O1 | – | 2.82 µM (active)
c1ccc(CNCCNCc2ccccc2)cc1 | -17 | –
C=C1C[C@H]2[C@@H]3C=C(C)C4=CC(=O)CC[C@]4(C)[C@H]3CC[C@]2(C)[C@@]1(OC(C)=O)C(C)=O | -2.15 | –
CCN(CCCc1ccccc1)CCCc1ccccc1 | -11 | –
O=C(CCN1CCC(c2ccccc2)C1)c1ccc2c(c1)OCCO2 (stereo not given) | 5.41 | –
CN(C)CC/C=C1\c2ccccc2Sc2ccc(Cl)cc21 | -9.2 | –
COc1cccc(CCc2ccccc2OCC(CN(C)C)OC(=O)CCC(=O)O)c1 (stereo not given) | -27.2 | –
CN1CCC(=C2c3ccccc3Sc3ccccc32)CC1 | -9.74 | –
CN1CCN(CCCN2c3ccccc3Sc3ccc(S(=O)(=O)N(C)C)cc32)CC1 | -0.565 | –
CC(=O)N/N=C/c1ccc([N+](=O)[O-])o1 | -0.698 | –
CC(=O)c1ccc2c(c1)N(CCCN1CCC(CCO)CC1)c1ccccc1S2 | -2.16 | –
CN(C(=O)CN(CCO)CC(=O)N(C)C(C)(C)Cc1ccccc1)C(C)(C)Cc1ccccc1 | 1.11 | –
CC(C)=CCC1C(=O)N(c2ccccc2)N(c2ccccc2)C1=O | -2.93 | –

— PubChem BioAssay (NCATS)
